In assay [1] the target is Tyrosine-protein kinase SYK (Homo sapiens) (UniProt P43405). Conditions: at 10 µM.
Assay [2] deals with T1, Mitogen-activated protein kinase kinase kinase 7 (Homo sapiens) (UniProt O43318).
T1 sequence (whole entry): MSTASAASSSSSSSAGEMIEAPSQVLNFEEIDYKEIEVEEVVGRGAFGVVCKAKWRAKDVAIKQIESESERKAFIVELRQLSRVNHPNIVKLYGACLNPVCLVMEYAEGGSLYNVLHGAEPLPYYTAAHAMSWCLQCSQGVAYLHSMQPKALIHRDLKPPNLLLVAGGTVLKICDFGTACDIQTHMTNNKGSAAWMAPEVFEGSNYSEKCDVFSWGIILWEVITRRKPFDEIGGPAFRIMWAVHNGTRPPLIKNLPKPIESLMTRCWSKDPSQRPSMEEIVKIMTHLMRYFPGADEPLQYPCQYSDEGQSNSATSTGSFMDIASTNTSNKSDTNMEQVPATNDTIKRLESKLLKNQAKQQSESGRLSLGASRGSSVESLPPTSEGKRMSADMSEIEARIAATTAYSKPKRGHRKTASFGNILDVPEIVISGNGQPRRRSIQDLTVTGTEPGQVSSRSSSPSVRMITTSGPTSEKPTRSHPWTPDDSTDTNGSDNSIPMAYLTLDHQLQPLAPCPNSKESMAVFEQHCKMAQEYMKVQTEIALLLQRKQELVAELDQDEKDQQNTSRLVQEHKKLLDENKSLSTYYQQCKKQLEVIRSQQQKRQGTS
Conditions: at 1 µM.

Assay [3] addresses T1, Mitogen-activated protein kinase kinase kinase 7 (Homo sapiens). To be noted: at 10 µM.
For assay [4], the target named is T2, Serine/threonine-protein kinase TAO1 (Homo sapiens) (UniProt Q7L7X3).
T2 sequence (whole entry): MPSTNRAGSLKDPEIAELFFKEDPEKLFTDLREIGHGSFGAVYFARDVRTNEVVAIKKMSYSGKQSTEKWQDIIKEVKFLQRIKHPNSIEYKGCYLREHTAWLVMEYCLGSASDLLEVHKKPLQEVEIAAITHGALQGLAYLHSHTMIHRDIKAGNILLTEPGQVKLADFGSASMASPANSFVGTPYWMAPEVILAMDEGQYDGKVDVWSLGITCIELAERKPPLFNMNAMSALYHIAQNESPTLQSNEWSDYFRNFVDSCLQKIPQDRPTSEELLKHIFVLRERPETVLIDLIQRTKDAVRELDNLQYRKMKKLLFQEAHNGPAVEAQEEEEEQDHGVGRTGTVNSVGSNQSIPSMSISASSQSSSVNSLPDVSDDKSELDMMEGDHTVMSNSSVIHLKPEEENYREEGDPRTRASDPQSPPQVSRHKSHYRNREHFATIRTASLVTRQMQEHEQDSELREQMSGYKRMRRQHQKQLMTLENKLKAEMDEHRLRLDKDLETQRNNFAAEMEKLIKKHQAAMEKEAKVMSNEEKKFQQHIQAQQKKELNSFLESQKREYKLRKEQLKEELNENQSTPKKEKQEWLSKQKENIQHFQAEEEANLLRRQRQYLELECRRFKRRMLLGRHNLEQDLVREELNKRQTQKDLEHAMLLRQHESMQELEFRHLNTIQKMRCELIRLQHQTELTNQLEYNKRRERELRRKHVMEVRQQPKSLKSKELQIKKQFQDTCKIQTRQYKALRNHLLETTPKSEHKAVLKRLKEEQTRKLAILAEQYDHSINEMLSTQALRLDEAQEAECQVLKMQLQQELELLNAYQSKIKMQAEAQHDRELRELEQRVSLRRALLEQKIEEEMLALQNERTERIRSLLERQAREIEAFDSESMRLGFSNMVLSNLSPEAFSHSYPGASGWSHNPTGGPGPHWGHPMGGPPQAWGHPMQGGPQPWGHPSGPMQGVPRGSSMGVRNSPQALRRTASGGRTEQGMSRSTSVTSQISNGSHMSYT
Conditions: at 1 µM.

The target in assay [5] is T2, Serine/threonine-protein kinase TAO1 (Homo sapiens). To be noted: at 10 µM.
The target of assay [6] is T3, Serine/threonine-protein kinase TAO3 (Homo sapiens) (UniProt Q9H2K8).
T3 sequence (whole entry): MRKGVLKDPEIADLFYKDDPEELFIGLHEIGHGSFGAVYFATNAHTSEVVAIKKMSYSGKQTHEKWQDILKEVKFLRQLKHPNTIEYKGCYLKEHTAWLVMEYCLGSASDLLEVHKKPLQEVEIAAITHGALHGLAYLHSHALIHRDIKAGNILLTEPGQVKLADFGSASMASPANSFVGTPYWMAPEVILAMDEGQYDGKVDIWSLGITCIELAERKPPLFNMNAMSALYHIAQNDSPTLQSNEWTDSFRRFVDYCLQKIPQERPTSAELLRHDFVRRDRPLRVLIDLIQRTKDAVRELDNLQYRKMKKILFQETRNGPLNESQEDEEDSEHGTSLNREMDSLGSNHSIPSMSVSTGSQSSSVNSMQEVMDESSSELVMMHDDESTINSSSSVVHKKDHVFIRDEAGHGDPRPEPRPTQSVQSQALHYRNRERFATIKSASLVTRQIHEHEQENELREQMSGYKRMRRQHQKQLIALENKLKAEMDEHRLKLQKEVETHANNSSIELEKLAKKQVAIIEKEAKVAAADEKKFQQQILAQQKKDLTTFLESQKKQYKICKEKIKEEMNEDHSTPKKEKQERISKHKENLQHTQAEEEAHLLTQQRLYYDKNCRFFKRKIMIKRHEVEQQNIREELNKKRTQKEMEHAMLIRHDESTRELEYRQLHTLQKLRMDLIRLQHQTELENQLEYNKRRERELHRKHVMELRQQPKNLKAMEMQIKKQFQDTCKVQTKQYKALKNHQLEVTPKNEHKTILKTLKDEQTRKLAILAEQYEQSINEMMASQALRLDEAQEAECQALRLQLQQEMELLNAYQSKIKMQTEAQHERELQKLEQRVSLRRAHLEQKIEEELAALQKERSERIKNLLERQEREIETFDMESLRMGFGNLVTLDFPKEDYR
To be noted: at 1 µM.

The target in assay [7] is T3, Serine/threonine-protein kinase TAO3 (Homo sapiens). To be noted: at 10 µM.
The target of assay [8] is T4, Serine/threonine-protein kinase TBK1 (Homo sapiens) (UniProt Q9UHD2).
T4 sequence (whole entry): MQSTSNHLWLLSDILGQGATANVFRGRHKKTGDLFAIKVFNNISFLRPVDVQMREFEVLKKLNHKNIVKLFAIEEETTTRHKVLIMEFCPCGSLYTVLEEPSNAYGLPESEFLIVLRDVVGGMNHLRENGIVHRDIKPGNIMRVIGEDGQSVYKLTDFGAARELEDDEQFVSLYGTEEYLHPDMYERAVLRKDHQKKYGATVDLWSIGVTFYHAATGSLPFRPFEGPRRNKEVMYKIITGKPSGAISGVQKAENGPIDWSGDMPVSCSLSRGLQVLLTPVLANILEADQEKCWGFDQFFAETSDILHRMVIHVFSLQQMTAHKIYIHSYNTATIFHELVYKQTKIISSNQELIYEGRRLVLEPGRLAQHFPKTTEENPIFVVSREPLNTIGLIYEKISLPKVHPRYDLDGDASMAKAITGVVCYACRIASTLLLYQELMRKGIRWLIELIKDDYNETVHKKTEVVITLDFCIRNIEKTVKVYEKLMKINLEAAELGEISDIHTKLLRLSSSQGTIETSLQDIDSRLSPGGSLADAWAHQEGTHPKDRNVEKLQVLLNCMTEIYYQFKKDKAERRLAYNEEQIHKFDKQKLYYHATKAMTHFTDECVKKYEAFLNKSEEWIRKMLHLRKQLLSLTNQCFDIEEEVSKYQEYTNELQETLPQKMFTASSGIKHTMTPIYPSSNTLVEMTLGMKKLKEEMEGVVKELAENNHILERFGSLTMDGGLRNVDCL
Conditions: at 1 µM.

Assay [9] deals with T4, Serine/threonine-protein kinase TBK1 (Homo sapiens). To be noted: at 10 µM.
The target in assay [10] is T5, Inhibitor of nuclear factor kappa-B kinase subunit alpha (Homo sapiens) (UniProt O15111).
T5 sequence (whole entry): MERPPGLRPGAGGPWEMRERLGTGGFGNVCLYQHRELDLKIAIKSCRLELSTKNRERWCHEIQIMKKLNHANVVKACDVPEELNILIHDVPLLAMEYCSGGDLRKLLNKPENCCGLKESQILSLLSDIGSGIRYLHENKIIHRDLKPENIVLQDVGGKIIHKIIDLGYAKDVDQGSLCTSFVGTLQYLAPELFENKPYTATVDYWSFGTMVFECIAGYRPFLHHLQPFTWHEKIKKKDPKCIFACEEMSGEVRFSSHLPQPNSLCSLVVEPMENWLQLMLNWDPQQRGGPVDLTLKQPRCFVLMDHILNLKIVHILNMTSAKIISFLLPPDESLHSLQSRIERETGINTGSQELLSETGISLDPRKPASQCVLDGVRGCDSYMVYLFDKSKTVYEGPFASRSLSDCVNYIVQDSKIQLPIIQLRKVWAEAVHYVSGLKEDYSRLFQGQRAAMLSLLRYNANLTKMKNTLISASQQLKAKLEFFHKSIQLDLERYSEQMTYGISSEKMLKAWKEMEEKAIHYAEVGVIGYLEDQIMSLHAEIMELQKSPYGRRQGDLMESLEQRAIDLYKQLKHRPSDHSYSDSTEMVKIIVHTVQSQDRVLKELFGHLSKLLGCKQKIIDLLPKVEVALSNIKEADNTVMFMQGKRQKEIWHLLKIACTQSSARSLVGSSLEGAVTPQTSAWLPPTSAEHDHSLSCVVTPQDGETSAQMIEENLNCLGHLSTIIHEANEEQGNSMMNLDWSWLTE
Conditions: at 1 µM.

Assay [11] addresses T5, Inhibitor of nuclear factor kappa-B kinase subunit alpha (Homo sapiens). To be noted: at 10 µM.
Assay [12] addresses Insulin receptor (Homo sapiens) (UniProt P06213). To be noted: at 1 µM.

Sequence of Insulin receptor (Homo sapiens) (P06213 28-758 limits assumed): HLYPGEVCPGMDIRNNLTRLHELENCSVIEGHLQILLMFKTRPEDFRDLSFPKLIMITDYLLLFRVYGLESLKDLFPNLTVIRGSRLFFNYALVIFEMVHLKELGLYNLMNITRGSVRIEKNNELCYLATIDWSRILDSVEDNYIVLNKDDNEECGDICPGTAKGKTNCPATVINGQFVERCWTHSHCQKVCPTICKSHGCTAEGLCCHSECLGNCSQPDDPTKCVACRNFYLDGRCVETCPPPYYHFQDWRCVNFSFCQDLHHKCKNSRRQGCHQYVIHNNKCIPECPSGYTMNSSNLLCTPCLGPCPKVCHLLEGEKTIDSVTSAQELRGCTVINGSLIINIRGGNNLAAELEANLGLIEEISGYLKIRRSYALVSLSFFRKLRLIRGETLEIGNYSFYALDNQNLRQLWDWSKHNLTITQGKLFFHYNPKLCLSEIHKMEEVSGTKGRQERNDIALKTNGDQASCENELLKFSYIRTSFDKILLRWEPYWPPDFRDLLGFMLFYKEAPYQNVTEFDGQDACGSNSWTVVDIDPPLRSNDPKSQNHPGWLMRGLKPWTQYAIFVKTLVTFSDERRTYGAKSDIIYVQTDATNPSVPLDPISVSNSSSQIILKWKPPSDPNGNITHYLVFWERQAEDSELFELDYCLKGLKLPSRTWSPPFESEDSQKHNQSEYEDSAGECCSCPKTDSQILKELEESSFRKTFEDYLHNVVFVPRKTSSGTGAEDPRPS
Sequence of Insulin receptor (Homo sapiens) (P06213 763-1382 limits assumed): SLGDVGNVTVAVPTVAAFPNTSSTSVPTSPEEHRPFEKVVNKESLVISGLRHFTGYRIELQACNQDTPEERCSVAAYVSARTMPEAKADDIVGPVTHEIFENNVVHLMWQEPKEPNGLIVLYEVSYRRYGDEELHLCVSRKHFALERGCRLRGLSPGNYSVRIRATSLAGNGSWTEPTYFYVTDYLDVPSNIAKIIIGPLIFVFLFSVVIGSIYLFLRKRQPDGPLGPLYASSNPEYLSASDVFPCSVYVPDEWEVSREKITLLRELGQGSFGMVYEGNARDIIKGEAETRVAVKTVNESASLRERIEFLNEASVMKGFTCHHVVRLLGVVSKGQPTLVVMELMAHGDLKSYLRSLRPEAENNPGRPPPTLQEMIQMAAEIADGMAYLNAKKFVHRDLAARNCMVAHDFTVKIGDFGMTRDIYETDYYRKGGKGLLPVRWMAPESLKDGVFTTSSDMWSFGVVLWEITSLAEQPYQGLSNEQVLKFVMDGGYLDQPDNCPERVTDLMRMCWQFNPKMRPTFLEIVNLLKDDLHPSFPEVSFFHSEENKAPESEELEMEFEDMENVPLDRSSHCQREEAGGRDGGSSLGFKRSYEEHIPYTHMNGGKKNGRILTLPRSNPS

As to `NCCNc1ncc(C(N)=O)c(Nc2cccc(C(F)(F)F)c2)n1`, the residual activity in [1] is 0%; in [2] it was 78%; in [3], 25%; in assay [4], 78%; in [5] it was 28%; in assay [6] it was 73%. Moreover, the residual activity in [7] was 32%; in assay [8] it was 79%; in assay [9], 54%; in assay [10], 104%; in assay [11], 66%; in assay [12] it was 115%.

Values taken from ChEMBL document CHEMBL2218924, “A broad activity screen in support of a chemogenomic map for kinase signalling research and drug discovery” (Biochem J, 2013).
